The text below walks through data of the antibiotic and cytotoxicity screens of Wong et al. (2023).

Structures are written as SMILES. The campaign covered roughly 39,000 compounds. About 3,300 (8.5%) were called active. The full list was thinned out, with actives kept by preference.

The subject of this assay is HepG2. The assay is described as follows: cytotoxicity call (relative viability < 0.9). The settings on record: 10 µM.
For the compound `C[C@H]1CN([C@@H](C)CO)C(=O)Cc2cc(NC(=O)Cc3cn(C)c4ccccc34)ccc2O[C@H]1CN(C)Cc1ccc(Cl)c(Cl)c1`, the cytotoxicity call was “inactive”.
In the case of `C[C@@H]1CN([C@H](C)CO)C(=O)c2cc(C#Cc3ccccc3F)cnc2O[C@@H]1CN(C)S(=O)(=O)c1ccccc1` it was “inactive”; in that of `COc1ccc2c3c([nH]c2c1)[C@H](CO)N(CC1CCCC1)C[C@]13CCN(CC1)C(=O)Nc1cccc(c1)F`, “inactive”; in that of `C[C@H](CO)N1C[C@H](C)[C@@H](CN(C)S(=O)(=O)c2ccc(Cl)cc2)OCCCC[C@H](C)Oc2ccc(NS(=O)(=O)c3cccs3)cc2C1=O`, “inactive”.
In the case of `C[C@@H]1CN([C@@H](C)CO)S(=O)(=O)c2ccc(/C=C/c3ccccc3)cc2O[C@H]1CN(C)C(=O)Nc1cc(F)ccc1F` it was “inactive”; in that of `C[C@@H]1CN([C@H](C)CO)C(=O)c2cccc(NC(=O)c3ccncc3)c2O[C@@H]1CN(C)Cc1ccc(-c2ccccc2)cc1`, “inactive”.
In the case of `C[C@@H]1CCCCO[C@@H](CN(C)Cc2ccc(C(=O)Nc3ccccc3N)cc2)[C@@H](C)CN([C@H](C)CO)C(=O)c2cc(NS(=O)(=O)c3cccs3)ccc2O1` it was “active”; in that of `COc1ccc(S(=O)(=O)Nc2ccc3c(c2)C(=O)N([C@H](C)CO)C[C@@H](C)[C@H](CN(C)Cc2ccc(C(F)(F)F)cc2)OCCCC[C@@H](C)O3)cc1`, “active”; in that of `COc1ccc(S(=O)(=O)Nc2ccc3c(c2)CC(=O)N([C@H](C)CO)C[C@@H](C)[C@H](CN(C)Cc2ccc(Cl)c(Cl)c2)O3)cc1`, “active”.
Consider `CC(C)NC(=O)N(C)C[C@H]1Oc2c(NC(=O)NC3CCCCC3)cccc2C(=O)N([C@@H](C)CO)C[C@H]1C`, for which the cytotoxicity call was “inactive”.
In the case of `C[C@H](CO)N1C[C@H](C)[C@@H](CN(C)S(=O)(=O)c2cccc(F)c2)Oc2ncc(C#CC3(O)CCCC3)cc2C1=O`, the cytotoxicity call was “inactive”.
For `COc1cccc(S(=O)(=O)Nc2ccc3c(c2)[C@@H]2C[C@@H](CC(=O)NCCc4ccccc4)O[C@@H](CO)[C@@H]2O3)c1` the value was “inactive”; for `C[C@H](CO)N1C[C@H](C)[C@@H](CN(C)S(C)(=O)=O)OCCCC[C@H](C)Oc2ccc(NC(=O)c3ccncc3)cc2C1=O`, “inactive”.
Consider `C[C@@H]1CN([C@H](C)CO)C(=O)c2cccc(NC(=O)NC3CCCCC3)c2O[C@@H]1CN(C)Cc1ccc(Oc2ccccc2)cc1`, for which the cytotoxicity call was “inactive”.
On to `Cc1ccc(OCc2ccc(Cl)cc2)c(C(C)(C)C)c1`, for which the cytotoxicity call was “inactive”.
As for `CCCN(C)C[C@@H]1Oc2cc(C#Cc3cccc(OC)c3)ccc2S(=O)(=O)N([C@H](C)CO)C[C@@H]1C`, the cytotoxicity call was “inactive”.
`CN[C@H]1CN(c2ccc3c(=O)c(C(=O)O)cn(-c4nccs4)c3n2)C[C@@H]1OC`: the cytotoxicity call is “inactive”.
For `Cc1ccc(S(=O)(=O)N2C[C@@H](O)COC[C@@H]3O[C@@H](CC(=O)N[C@@H]4CCN(Cc5ccccc5)C4)CC[C@H]32)cc1` the value was “inactive”.
For `C[C@@H]1CCCCO[C@@H](CN(C)C(=O)Nc2cccc3ccccc23)[C@H](C)CN([C@@H](C)CO)C(=O)c2cc(NS(=O)(=O)c3cccs3)ccc2O1` the value was “inactive”; for `COc1ccc(NC(=O)O[C@H]2[C@H](OC(=O)Nc3ccccc3-c3ccccc3)[C@@H](OC(=O)Nc3ccccc3-c3ccccc3)[C@@H](OC)O[C@@H]2COC(=O)NCCCCCC(=O)NO)cc1`, “inactive”.
For the compound `COc1ccc(S(=O)(=O)Nc2cccc3c2O[C@H](CN(C)C(=O)Nc2cccc4ccccc24)[C@H](C)CN([C@H](C)CO)C3=O)cc1`, the cytotoxicity call is “inactive”.
For `CCS(=O)(=O)NCc1nccc(N(C)C)n1` the value was “inactive”; for `COc1ccc(NC(=O)N(C)C[C@@H]2Oc3ccc(NC(=O)C4CC4)cc3CC(=O)N([C@@H](C)CO)C[C@H]2C)cc1`, “inactive”.
For `C[C@@H]1CCCCO[C@H](CN(C)CC2CCCCC2)[C@H](C)CN([C@H](C)CO)C(=O)c2cc(NC(=O)Nc3ccc(C(F)(F)F)cc3)ccc2O1` the value was “active”.
For `C[C@H]1CN([C@@H](C)CO)C(=O)Cc2cc(N(C)C)ccc2O[C@H]1CN(C)S(=O)(=O)c1ccc(F)cc1` the value was “inactive”.
`CCCN(C)C[C@H]1OCCCC[C@H](C)Oc2ccc(NC(=O)Nc3ccc(C(F)(F)F)cc3)cc2C(=O)N([C@@H](C)CO)C[C@H]1C`: the cytotoxicity call is “active”.
In the case of `Cc1cccc(CN2CCN(C(c3ccccc3)c3ccc(Cl)cc3)CC2)c1.Cl.Cl` (stereo unspecified) it was “inactive”; in that of `C[C@@H]1CN([C@H](C)CO)C(=O)c2cc(NC(=O)CCCN(C)C)ccc2O[C@@H]1CN(C)S(=O)(=O)c1cccs1`, “inactive”.
`Cc1nn2cc(CN)nc2s1`: the cytotoxicity call is “inactive”.
Take `C[C@H]1CN([C@@H](C)CO)C(=O)Cc2cc(NS(=O)(=O)c3ccc(F)cc3)ccc2O[C@@H]1CN(C)Cc1ccc(-c2ccccc2)cc1`: the cytotoxicity call is “inactive”.
In the case of `C[C@H]1CN([C@@H](C)CO)C(=O)c2cccc(NS(=O)(=O)c3ccc(F)cc3)c2O[C@H]1CN(C)C(=O)Nc1ccc(C(F)(F)F)cc1` it was “inactive”; in that of `O=C(N[C@@H]1CC(=O)N(C2CC2)C1)C1CCC1`, “inactive”; in that of `C[C@@H]1CN([C@@H](C)CO)C(=O)c2cc(NC(=O)Nc3ccc(C(F)(F)F)cc3)ccc2O[C@@H](C)CCCCO[C@@H]1CN(C)C(=O)Nc1cccc2ccccc12`, “inactive”.
Turning to `C[C@H](CO)N1C[C@H](C)[C@H](CN(C)Cc2ccc(Oc3ccccc3)cc2)Oc2ccc(NC(=O)C3CC3)cc2C1=O`, the cytotoxicity call is “inactive”.
Consider `C=CCNC(=O)[C@H]1[C@@H]2C(=O)O[C@@H](c3ccccc3)[C@@H](c3ccccc3)N2[C@@H](c2ccc(OCCO)cc2)[C@]12C(=O)Nc1ccc(C#CC3=CCCCC3)cc12`, for which the cytotoxicity call is “inactive”.
As for `C[C@@H]1CN([C@H](C)CO)C(=O)CCCn2cc(nn2)CO[C@@H]1CN(C)C(=O)CCCN(C)C`, the cytotoxicity call was “inactive”.
For the compound `C[C@H](CO)N1C[C@H](C)[C@H](CN(C)S(C)(=O)=O)Oc2ccc(NS(C)(=O)=O)cc2CC1=O`, the cytotoxicity call was “inactive”.
As for `O=C1NC(=O)[C@H]2CC[C@H]2N1`, the cytotoxicity call is “inactive”.
As to `C[C@@H]1CCCCO[C@H](CN(C)S(C)(=O)=O)[C@@H](C)CN([C@@H](C)CO)C(=O)c2cc(NC(=O)Nc3ccc(C(F)(F)F)cc3)ccc2O1`, the cytotoxicity call is “inactive”.
As for `COc1ccc(CN(C)C[C@H]2OCCCC[C@@H](C)Oc3ccc(NC(=O)Nc4ccc(C(F)(F)F)cc4)cc3C(=O)N([C@@H](C)CO)C[C@H]2C)cc1`, the cytotoxicity call is “active”.
On to `CN[C@H]1[C@@H](O[C@H]2[C@@H](O[C@H]3[C@@H](O)[C@@H](O)[C@@H](NC(=N)N)[C@@H](O)[C@@H]3NC(=N)N)O[C@@H](C)[C@@]2(O)C=O)O[C@@H](CO)[C@@H](O)[C@@H]1O.CN[C@H]1[C@@H](O[C@H]2[C@@H](O[C@H]3[C@@H](O)[C@@H](O)[C@@H](NC(=N)N)[C@@H](O)[C@@H]3NC(=N)N)O[C@@H](C)[C@@]2(O)C=O)O[C@@H](CO)[C@@H](O)[C@@H]1O.O=S(=O)(O)O.O=S(=O)(O)O.O=S(=O)(O)O`, for which the cytotoxicity call was “inactive”.
`C[C@@H]1CCCCO[C@H](CN(C)Cc2ccncc2)[C@H](C)CN([C@H](C)CO)C(=O)c2cc(NS(=O)(=O)c3ccc(Cl)cc3)ccc2O1`: the cytotoxicity call was “inactive”.
`COCCOC(=O)N1C(=O)[C@@]2(c3cc(C#CCC(C(=O)OC)C(=O)OC)ccc31)[C@H](c1ccc(OCCO)cc1)N1[C@H](c3ccccc3)[C@H](c3ccccc3)OC(=O)[C@H]1[C@@H]2C(=O)N1CCCCCCC1`: the cytotoxicity call was “inactive”.
In the case of `Cc1noc(C)c1S(=O)(=O)Nc1ccc2c(c1)C(=O)N([C@H](C)CO)C[C@@H](C)[C@@H](CN(C)Cc1ccc(C(F)(F)F)cc1)OCCCC[C@H](C)O2` it was “active”; in that of `C[C@@H]1CN([C@H](C)CO)C(=O)c2cccc(NC(=O)C3CC3)c2O[C@H]1CN(C)Cc1ccc2c(c1)OCO2`, “inactive”.
For `C[C@@H]1CN([C@@H](C)CO)C(=O)Cc2cc(NC(=O)C3CCCCC3)ccc2O[C@H]1CN(C)Cc1ccc(C(F)(F)F)cc1` the value was “inactive”; for `C[C@H]1CN([C@@H](C)CO)C(=O)c2cc(NC(=O)CCCCCC(=O)Nc3ccccc3N)ccc2O[C@H]1CN(C)C(=O)Nc1ccc(C(F)(F)F)cc1`, “active”; for `C[C@@H]1CN([C@@H](C)CO)C(=O)c2c(c3ccccc3n2C)-c2ccccc2CO[C@@H]1CN(C)C(=O)N[C@H](C)c1ccccc1`, “inactive”.
In the case of `C[C@@H]1CN([C@H](C)CO)C(=O)c2cc(NS(=O)(=O)c3ccc(Cl)cc3)ccc2O[C@@H](C)CCCCO[C@@H]1CN(C)C(=O)C1CCCCC1` it was “active”; in that of `Cc1noc(C)c1NC(=O)N(C)C[C@H]1OCCCC[C@H](C)Oc2ccc(NC(=O)CCC(F)(F)F)cc2C(=O)N([C@@H](C)CO)C[C@H]1C`, “inactive”; in that of `Cc1nc(CCO)cs1`, “inactive”.
With `C[C@H](CO)N1C[C@H](C)[C@@H](CN(C)S(=O)(=O)c2ccc(Cl)cc2)OCCCC[C@H](C)Oc2ccc(NC(=O)Nc3ccccc3)cc2C1=O`, the cytotoxicity call is “inactive”.
As to `C[C@@H]1CN([C@@H](C)CO)C(=O)c2cccc(NS(=O)(=O)c3ccccc3)c2O[C@H]1CN(C)S(=O)(=O)c1cccs1`, the cytotoxicity call is “inactive”.
For `CCOC(=O)CCc1n[nH]c(=O)[nH]c1=O` the value was “inactive”; for `CC(C)(C)S(=O)N1Cc2cc(C(=O)N[C@@H]3CCN(Cc4ccccc4)C3)nc(-c3cccc(-c4cccc(F)c4)c3)c2[C@@H]1CCO` (stereo partly specified), “inactive”.
As for `O=C(C1CCC1)N1CCOCC1`, the cytotoxicity call was “inactive”.
In the case of `Cc1ccc(S[C@]2(C(=O)NCCN3CCOCC3)CC(=O)N(Cc3cc(C(F)(F)F)cc(C(F)(F)F)c3)[C@@H]2c2ccc(CO)cc2I)cc1` it was “inactive”; in that of `C[C@H]1CN([C@@H](C)CO)C(=O)c2ccccc2-c2ccccc2CO[C@H]1CN(C)C(=O)Nc1ccc(-c2ccccc2)cc1`, “inactive”.
On to `CC(C)NC(=O)Nc1ccc2c(c1)C(=O)N([C@@H](C)CO)C[C@H](C)[C@H](CN(C)S(=O)(=O)c1ccc(F)cc1)O2`, for which the cytotoxicity call was “inactive”.
For the compound `C[C@H]1CN([C@@H](C)CO)C(=O)c2cccc(NS(=O)(=O)c3ccccc3)c2O[C@H]1CN(C)S(=O)(=O)c1ccc(F)cc1`, the cytotoxicity call was “inactive”.
For `COc1ccc(S(=O)(=O)Nc2ccc3c(c2)C(=O)N([C@H](C)CO)C[C@@H](C)[C@@H](CN(C)C(=O)Nc2cccc4ccccc24)O3)cc1`, the cytotoxicity call is “inactive”.
Regarding `COc1ccc(NC(=O)N(C)C[C@@H]2OCCCC[C@H](C)Oc3ccc(NS(=O)(=O)c4c(C)noc4C)cc3C(=O)N([C@@H](C)CO)C[C@@H]2C)cc1`, the cytotoxicity call was “inactive”.
For `Cc1ccc(S(=O)(=O)N(C)C[C@@H]2OCCCC[C@H](C)Oc3ccc(NC(=O)CCC(F)(F)F)cc3C(=O)N([C@H](C)CO)C[C@H]2C)cc1` the value was “inactive”.
Turning to `C[C@@H]1CN([C@H](C)CO)C(=O)Cc2cc(NC(=O)NC3CCCCC3)ccc2O[C@@H]1CN(C)Cc1ccc(C(=O)Nc2ccccc2N)cc1`, the cytotoxicity call was “active”.
Turning to `C[C@@H]1CCCCO[C@@H](CN(C)C(=O)Nc2cccc3ccccc23)[C@H](C)CN([C@H](C)CO)C(=O)c2cc(NS(C)(=O)=O)ccc2O1`, the cytotoxicity call was “inactive”.
In the case of `Cc1sc(N)nc1-c1ccccc1` it was “inactive”.
